Results reported in PubChem BioAssay.
Calls of active or inactive are those of the source. Unless noted, the rule behind the calls is not given here.

Experiments:
[1] = A549 cell viability effects, profiling panel, calcein-AM fluorescence, 48 h, basal (AID 1162); details: higher = more signal; note: test concentration not given here
[2] = adipocyte viability effects, profiling panel, cell-based, 3T3-L1 adipocytes, calcein-AM fluorescence, 48 h, basal (AID 1163); details: 3T3-L1 adipocytes viability, higher = more signal; note: test concentration not given here
[3] = HepG2 cell viability effects, profiling panel, calcein-AM fluorescence, 48 h, basal (AID 1164); details: higher = more signal; note: test concentration not given here
[4] = MM1S cell viability effects, profiling panel, calcein-AM fluorescence, 48 h, basal (AID 1165); details: higher = more signal;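 note: viability of MM1S multiple myeloma cells under basal unstimulated conditions; test concentration not given here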
[5] = basal RPMI8226 viability, no added stimulus, profiling panel, cell-based, calcein-AM fluorescence, 48 h, PK04 Diversity Set (AID 1166); details: RPMI8226 myeloma viability, higher = more signal;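 note: cells grown under basal conditions without added stimulus; test concentration not given here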
[6] = basal HepG2 mitochondrial membrane potential changes, profiling panel, cell-based, JC-1 fluorescence, 24 h, 100 nL compound (AID 1167); details: higher = more signal; note: test concentration not given here
[7] = basal 3T3-L1 adipocyte mitochondrial potential changes, profiling panel, cell-based, JC-1 fluorescence, 3T3-L1 adipocytes, 24 h, 100 nL compound (AID 1168); details: JC-1 mitochondrial fluorescence, higher = more signal, called active from +8 up or from −8 down; note: test concentration not given here
[8] = basal RPMI8226 mitochondrial membrane potential changes, profiling panel, cell-based, JC-1 fluorescence, 24 h, 100 nL compound (AID 1169); details: RPMI8226 myeloma, JC-1 mitochondrial potential fluorescence, higher = more signal; note: test concentration not given here
[9] = basal MM1S mitochondrial membrane potential changes, profiling panel, cell-based, JC-1 fluorescence, 24 h, 100 nL compound (AID 1170); details: higher = more signal; note: test concentration not given here
[10] = A549 lung cancer cell viability effects, profiling panel, resazurin fluorescence, 24 h, PK04 Diversity Set (AID 1171); details: higher = more signal, called active from +8 up or from −8 down; note: test concentration not given here
[11] = HepG2 liver cancer cell viability effects, profiling panel, resazurin fluorescence, 24 h, PK04 Diversity Set (AID 1172); details: higher = more signal; note: test concentration not given here
[12] = basal S. cerevisiae growth modulation, no modifier, primary screen, OD600, strain BY4716, 24 h, basal condition (AID 1173); details: OD600, 24 h, higher = more signal, called active from +8 up or from −8 down
[13] = MM1S myeloma cell viability, profiling panel, resazurin fluorescence, basal, 24 h, PK04 Diversity Set (AID 1174); details: higher = more signal, called active from +8 up or from −8 down;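 note: MM1S multiple myeloma cell line; test concentration not given here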
[14] = biological target: Dihydroorotate dehydrogenase (quinone), mitochondrial (Plasmodium falciparum (isolate 3D7)) (UniProt Q08210); test: PfDHODH enzyme inhibitors, primary screen, biochemical, C-terminal His tag, absorbance 600 nm (AID 1175); details: DCIP absorbance 600 nm, higher = more signal, called active from +8 up or from −8 down;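 note: recombinant parasite enzyme with a five histidine tag at its C terminus; test concentration not given here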
Sequence of Dihydroorotate dehydrogenase (quinone), mitochondrial (Plasmodium falciparum (isolate 3D7)) (Q08210 whole entry, looked up): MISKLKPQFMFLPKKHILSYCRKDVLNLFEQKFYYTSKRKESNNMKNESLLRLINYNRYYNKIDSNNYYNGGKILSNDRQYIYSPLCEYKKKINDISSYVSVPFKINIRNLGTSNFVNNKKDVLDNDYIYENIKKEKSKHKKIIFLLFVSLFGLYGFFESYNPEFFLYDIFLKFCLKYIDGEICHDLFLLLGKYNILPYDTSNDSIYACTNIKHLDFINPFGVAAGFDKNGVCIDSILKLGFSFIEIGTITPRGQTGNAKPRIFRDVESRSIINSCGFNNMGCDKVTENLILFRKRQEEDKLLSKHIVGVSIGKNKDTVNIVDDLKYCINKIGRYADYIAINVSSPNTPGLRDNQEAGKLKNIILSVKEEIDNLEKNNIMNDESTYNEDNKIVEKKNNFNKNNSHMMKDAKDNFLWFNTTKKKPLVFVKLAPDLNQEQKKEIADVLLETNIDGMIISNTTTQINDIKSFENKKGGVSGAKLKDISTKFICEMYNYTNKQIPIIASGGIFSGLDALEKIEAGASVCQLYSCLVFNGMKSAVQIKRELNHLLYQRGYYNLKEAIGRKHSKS

[15] = P. aeruginosa biofilm formation inhibitors, primary screen, strain PAO1, LB-PBS medium, absorbance 600 nm (AID 1176); note: test concentration not given here; details: P. aeruginosa PAO1 growth/biofilm, A600, 12 h; higher = more signal
[16] = S. cerevisiae RM11-1a growth modifiers, primary screen, strain RM11-1a, OD600, basal, 24 h (AID 1177); details: OD600, 24 h, higher = more signal, called active from +8 up or from −8 down;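 note: cultures grown under basal conditions with no added stressor; test concentration not given here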
[17] = E. coli acrAB mutant growth effects, primary screen, E. coli filamentation inducers, strain DRC39, OD650, 24 h (AID 1178); details: higher = more signal, called active from +8 up or from −8 down;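 note: growth measured as culture turbidity by optical density at 650 nm; test concentration not given here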
[18] = E. coli acrAB mutant growth effects, primary screen, E. coli filamentation inducers, strain DRC39, OD650, 48 h (AID 1179);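 note: screen aims at cell division blockers that make cells filament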; details: E. coli DRC39 delta-acrAB growth, higher = more signal, called active from +8 up or from −8 down
[19] = RPMI8226 myeloma cell viability, profiling panel, resazurin fluorescence, basal, 24 h, PK04 Diversity Set (AID 1180); details: higher = more signal;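 note: RPMI8826 multiple myeloma cell line at 5000 cells per well; test concentration not given here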
[20] = biological target: E3 ubiquitin-protein ligase XIAP (Homo sapiens) (UniProt P98170); test: XIAP binders, primary screen, biophysical, small-molecule microarray, fluorescence 635 nm (AID 1181); details: small-molecule microarray binding, higher = more signal;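 note: score merges 667 nm emission and signal to noise over triplicate slides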
Sequence of E3 ubiquitin-protein ligase XIAP (Homo sapiens) (P98170 whole entry, looked up): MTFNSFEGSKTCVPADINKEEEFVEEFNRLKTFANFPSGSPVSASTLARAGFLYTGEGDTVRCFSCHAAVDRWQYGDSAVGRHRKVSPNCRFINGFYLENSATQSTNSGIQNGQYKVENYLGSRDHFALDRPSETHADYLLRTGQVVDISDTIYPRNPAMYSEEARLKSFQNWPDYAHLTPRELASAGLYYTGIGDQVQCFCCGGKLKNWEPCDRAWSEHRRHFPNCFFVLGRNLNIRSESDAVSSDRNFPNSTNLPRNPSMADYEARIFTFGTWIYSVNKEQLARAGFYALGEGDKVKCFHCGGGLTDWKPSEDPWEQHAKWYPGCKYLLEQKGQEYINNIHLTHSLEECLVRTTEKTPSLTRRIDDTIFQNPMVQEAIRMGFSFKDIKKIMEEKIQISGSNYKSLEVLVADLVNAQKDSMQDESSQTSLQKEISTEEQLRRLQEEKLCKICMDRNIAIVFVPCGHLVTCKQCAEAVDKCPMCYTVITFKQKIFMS

Structure (SMILES)	z-score [1]	z-score [2]	z-score [3]	z-score [4]	z-score [5]	z-score [6]	z-score [7]	z-score [8]	z-score [9]	z-score [10]	z-score [11]	z-score [12]	z-score [13]	composite z-score [14]	z-score [15]	z-score [16]	z-score [17]	z-score [18]	z-score [19]	composite z-score [20]
COC(=O)[C@@]1(Cc2ccc(OC)cc2)[C@H]2c3cc(C(=O)N(C)C)n(CCF)c3C[C@H]2CN1C(=O)c1ccccc1	-0.444	-0.228	-0.0897	0.841	-0.111	1.49	0.454 (inactive)	-0.339	-1.55	-0.391 (inactive)	0.586	2 (inactive)	-0.386 (inactive)	0.343 (inactive)	-0.278 (inactive)	0.177 (inactive)	0.471 (inactive)	-0.143 (inactive)	-0.102	-0.0592
CCOC(=O)C1=CCC(c2cccc(Cl)c2)O1 (stereo not given)	-1	0.464	-0.531	-0.488	-1.15	-0.454	-0.627 (inactive)	0.96	-0.472	1.16 (inactive)	0.482	-4.22 (inactive)	0.402 (inactive)	-0.863 (inactive)	0.601 (inactive)	-1.6 (inactive)	0.484 (inactive)	-0.16 (inactive)	-0.0798	0.19
COCCOC(=O)N1C(=O)[C@@]2(c3cc(C#CCC(C(=O)OC)C(=O)OC)ccc31)[C@H](c1ccc(OCCO)cc1)N1[C@H](c3ccccc3)[C@H](c3ccccc3)OC(=O)[C@H]1[C@@H]2C(N)=O	0.462	0.433	0.322	-2.51	-2.67	-0.0777	1.3 (inactive)	-0.72	-0.0535	1.18 (inactive)	0.331	1.87 (inactive)	-0.22 (inactive)	-1.15 (inactive)	2.32 (inactive)	2.34 (inactive)	-0.102 (inactive)	-0.554 (inactive)	-0.112	0.049
CC(C)CN1C(=O)[C@@]2(Cc3ccccc31)c1ccccc1C(=O)N(Cc1ccccc1)[C@H]2c1ccc(CO)cc1	-0.225	-0.0208	-0.134	-0.688	-0.152	-0.529	-0.224 (inactive)	0.0482	1.07	-0.252 (inactive)	-0.436	0.145 (inactive)	-0.765 (inactive)	-2.4 (inactive)	0.745 (inactive)	-0.286 (inactive)	0.109 (inactive)	-0.663 (inactive)	-0.904	-0.25
COCCOC(=O)N1C(=O)[C@@]2(c3cc(C#CCNC(N)=O)ccc31)[C@H](C(N)=O)[C@H]1C(=O)O[C@H](c3ccccc3)[C@H](c3ccccc3)N1[C@@H]2c1ccc(OCCO)cc1	-0.304	-0.867	-0.392	-0.905	0.66	-2.81	0.441 (inactive)	-0.634	-0.602	0.452 (inactive)	-0.195	0.713 (inactive)	-0.508 (inactive)	0.506 (inactive)	0.995 (inactive)	1.62 (inactive)	0.152 (inactive)	-0.0952 (inactive)	-1.09	-0.188
COCCCNC(=O)[C@@]1(Cc2ccccc2I)c2ccccc2C(=O)N(Cc2ccccc2Cl)[C@H]1c1ccc(CO)cc1	-0.119	0.39	0.9	-0.36	-0.503	1.29	0.781 (inactive)	-0.778	0.148	2.16 (inactive)	1.01	-1 (inactive)	1.59 (inactive)	-0.278 (inactive)	0.112 (inactive)	-0.0403 (inactive)	0.0867 (inactive)	0.607 (inactive)	1.82	0.186
N#Cc1ccc(NN2C(C(O)c3ccccc3)C=CC3C(=O)N(c4ccccc4)C(=O)C32)cc1 (stereo not given)	-1.14	-0.173	0.216	-0.861	-0.32	-0.782	-0.182 (inactive)	0.0989	0.976	-0.331 (inactive)	-0.822	-1.47 (inactive)	-0.0476 (inactive)	-0.804 (inactive)	0.158 (inactive)	-0.323 (inactive)	-0.371 (inactive)	0.0355 (inactive)	-1.15	-0.0062
NC(=O)NCC#Cc1ccc2c(c1)[C@]1(C(=O)N2)[C@H](c2ccc(O)cc2)N2[C@H](c3ccccc3)[C@H](c3ccccc3)OC(=O)[C@H]2[C@@H]1C(=O)NC[C@H](O)c1ccccc1	0.544	0.192	-0.0875	-0.106	0.0231	0.163	-0.0491 (inactive)	-0.888	0.481	0.716 (inactive)	0.22	-0.683 (inactive)	0.953 (inactive)	-0.494 (inactive)	-0.136 (inactive)	-0.0444 (inactive)	0.203 (inactive)	0.841 (inactive)	0.82	0.045
COC(=O)[C@@]1(Cc2ccccc2N=[N+]=[N-])N=C(c2ccc(OCCCO)cc2)O[C@H]1c1ccccc1	-2.99	-0.421	-5.47	-3.58	-3.93	-3.13	-0.138 (inactive)	-1.06	-2.9	-2.88 (inactive)	-4.36	-0.642 (inactive)	-7.63 (inactive)	1.66 (inactive)	0.77 (inactive)	1.76 (inactive)	0.044 (inactive)	-1.12 (inactive)	-7.12	0.0472
